The whole screen tested about 320,000 compounds, of which about 7,600 (2.4%) were called active. Inconclusive results (about 3%) are left out. The entries come from a sample that favours actives as a whole. Values without a mark were called inactive. The call rests on the fitted dose curve; in most records, active means well fitted activation curve with a large enough effect; inconclusive means small, poorly fitted or top-dose-only effect; inactive means no such curve, though single readings can be large or run the other way.

Consider 56 molecules from PubChem BioAssay AID485313 (National Center for Advancing Translational Sciences (NCATS), 2010).
Potency means the concentration at half of the fitted maximal effect.

This experiment in a line: qHTS Assay for NPC1 Promoter Activators. Further: nearly all actives have a fitted effect of over 60% in size.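 On activation: reporter is driven by a mutant NPC1 promoter; % of control where 0% means no effect.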 The conditions noted are these: Huh7 NPC1 promoter luciferase reporter, 24 h; series mostly up to 9.22 µM; activation: at the top concentration. The essentials:
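Stably transfected Huh7 (NPC1 promoter→luciferase), 1500 cells/well in Opti-MEM + 10% FBS, 2 h settle, then compound 24 h at 37 °C. Luminescence after 10 min with Amplite reagent.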
In general terms: Quantitative high-throughput screening tests each substance at several concentrations.
Regarding `Cc1ccc(S(=O)(=O)N2CCOCC2)cc1NC(=O)COC(=O)c1cnccn1`, the “activation” value is -3.31%.
Same read-out and setting: with `CC(=O)Nc1cccc(-c2nc3ccccc3s2)c1C` the figure was 9.92%; with `O=C(Nc1ccccc1-c1nc2ccccc2[nH]c1=O)c1cccs1`, -2.41%; with `CC(C)Nc1nnc(SCC(=O)c2c[nH]c3ccccc23)s1`, 8.11%.
For `CC1(C)CC(=O)C=C(c2ccc(Cl)c(C(F)(F)F)c2)C1`, the “activation” value was -2.16%.
As to `COc1ccc(Cc2nc3ccc(C(=O)NCC4CCOCC4)cc3o2)cc1OC`, the “activation” value is 10.3%.
On the same count and under the same terms, with `O=C(c1ccc(Cl)nc1)N1CCN(S(=O)(=O)c2ccc3c(c2)OCCO3)CC1` the figure was -8.95%.
On to `Cc1cc(C)n2nc(C(=O)OCC(=O)N(C)CC(=O)Nc3ccc(F)cc3)nc2n1`, for which the “activation” value was -10.3%.
The same measure, in the same setting: with `CCN(c1ccccc1)S(=O)(=O)c1ccc(OCC(=O)N2CCCC2)cc1` the figure was 0.407%.
Turning to `Cc1noc(NS(=O)(=O)c2ccc(N/C=C/C(=O)c3ccccc3)cc2)c1C`, the “activation” value is 9.13%.
On the same count and under the same terms, with `CC(C(=O)N(C)CC(=O)Nc1ccccc1C(F)(F)F)N1C(=O)c2ccccc2C1=O` (stereo unspecified) the figure was -1.83%; with `CC(C)(C)OC(=O)N/N=C/c1ccc(C(=O)O)cc1`, 0.842%.
Take `CC(C)CNC(=O)C(=O)Nc1ccc(N(C)C)cc1`: the Potency is 3.98 µM (active).
Turning to `N#Cc1c(NC(=O)C2CC(Cl)=CCC2C(=O)O)sc2c1CCCCC2` (stereo unspecified), the “activation” value is 0.669%.
Turning to `O=C(Nc1ccc(NC(=O)c2ccccc2F)cc1)c1ccccc1F`, the “activation” value was -6.42%.
Take `CC(C)c1ccc(NC(=S)NC2CC3C=CC2C3)cc1` (stereo unspecified): the Potency was 3.98 µM (active).
As for `CS(=O)(=O)N1CCc2nc(-c3ccccc3)sc2C1`, the Potency is 2.51 µM (active).
`O=C(CNS(=O)(=O)c1ccc2c(c1)OCCCO2)N1CCN(c2ccc(F)cc2)CC1`: the “activation” value is 4.82%.
Still for that read-out and setting: with `COc1ccc(-c2cc(C(=O)NCCCN3CCCC3=O)c3ccccc3n2)cc1OC` the figure was -0.607%; with `CSCC[C@H](NC(=O)NC1CCCC1)C(=O)O`, -1.29%.
As for `CC(C)N(C(=O)CSc1nnc(NC2CC2)s1)c1ccccc1`, the “activation” value is 0.279%.
With `CCCCCN1CC(O)=C(c2nc(-c3ccc(Cl)cc3)cs2)C1=N`, the “activation” value was 0.95%.
For the molecule `CC1(NC(=O)CCS(=O)(=O)c2ccc(Cl)cc2)CCS(=O)(=O)C1` (stereo unspecified), the “activation” value is -0.873%.
On to `Cc1ccccc1NC(=O)NNC(=O)OC(C)(C)C`, for which the “activation” value was 0.144%.
Still for that read-out and setting: with `Cc1c(NC(=O)CSc2nnc(-c3cccnc3)n2N)c(=O)n(-c2ccccc2)n1C` the figure was -4.26%.
The same measure, in the same setting: with `CS(=O)(=O)n1nc(-c2ccccc2)nc1NCc1ccco1` the figure was 0.536%; with `O=C(Nc1nnc(C2CC2)s1)c1cc(Cl)sc1Cl`, 24.6%.
With `O=C(/C=C/c1ccccc1[N+](=O)[O-])OCC(=O)N1CCCC1`, the “activation” value is 10.4%.
Still for that read-out and setting: with `Cc1cccc(NC(=O)c2cccnc2Cl)n1` the figure was -1.84%; with `CN(C)C1=NC[C@H](Cc2ccccc2)N1CCc1ccc(F)cc1`, -6.2%; with `CCOc1ccc(S(=O)(=O)N(CC(=O)NCC(F)(F)F)Cc2ccco2)cc1`, -0.109%.
For the molecule `Cc1cccc(C)c1NC(=O)CSc1nc2c([nH]1)c(=O)n(C)c(=O)n2C`, the “activation” value was -5.88%.
On to `O=C(NCCCN1CCOCC1)c1cc(-c2cccc(O)c2)on1`, for which the “activation” value was 0.0458%.
With `COc1ccc2nc(SCc3ccccc3)nc(C)c2c1`, the Potency was 3.16 µM (active).
In the case of `COc1cccc(/C=C/c2ccc3ccccc3n2)c1OC(C)=O`, the Potency was 1 µM (active).
As for `O=C(/C=C/c1ccc(N2CCOCC2)cc1)c1ccccc1`, the Potency is 2 µM (active).
Consider `O=C(COC(=O)C1(c2ccc(F)cc2)CCCC1)N1CCNC1=O`, for which the “activation” value was 0.411%.
For `Cn1ccnc1SCC(=O)Nc1ccc2c(c1)OCCO2`, the Potency was 2.51 µM (active).
Turning to `COc1ccc2c(c1OC)C(=O)c1ccccc1C2=O`, the Potency is 2.82 µM (active).
As to `CSc1ccc(C#N)cc1NC(=O)c1cccc(Cl)c1`, the “activation” value was -7.05%.
On the same count and under the same terms, with `COc1nc(N(C)C)nc(N2CC(=O)N(CCNS(=O)(=O)c3ccc(C)cc3)C2=N)n1` the figure was 2.87%; with `CCn1c2ccc(F)cc2c2nnc(SCCN3CCOCC3)nc21`, -1.8%.
With `COc1ccc(Cl)cc1NC(=O)CN(C)C(=O)c1ccc2n[nH]nc2c1`, the “activation” value was -2.57%.
Still for that read-out and setting: with `COc1cc([N+](=O)[O-])ccc1NC(=O)COC(=O)CCOc1ccc(C)cc1` the figure was -18.1%; with `Cc1sc2ncnc(N3CCC(C(=O)Nc4ccc(F)cc4Cl)CC3)c2c1C`, -5.58%; with `O=C(NCC1CCCO1)c1cc2c(s1)CCCC2` (stereo unspecified), 12.7% [at 1.84 µM].
As for `COc1ccc(/C(C)=N/NC(=O)c2ccc3nc[nH]c3c2)cc1`, the “activation” value was -2.23%.
On the same count and under the same terms, with `Cc1c(NS(=O)(=O)c2cc(C(=O)NCCc3ccc(F)cc3)cc(Cl)c2Cl)c(=O)n(-c2ccccc2)n1C` the figure was -5.14%.
Consider `O=C(Nc1ccc(NC(=O)c2cccs2)cn1)c1ccco1`, for which the Potency was 0.316 µM (active).
With `COc1ccc(NC(=S)N2CCCC(CO)C2)c(OC)c1` (stereo unspecified), the “activation” value was -1.51%.
On the same count and under the same terms, with `COc1cc(OC)cc(-c2nnc(N(C)C(=O)c3ccncc3)s2)c1` the figure was -5%; with `Cc1ccc(-c2noc(CSc3nnc(-c4cccs4)n3C)n2)cc1`, 6.05%; with `O=C(NCCSc1ncc(-c2ccccc2)[nH]1)c1ccco1`, 15.1%.
Still for that read-out and setting: with `COc1ccc(-c2noc(CNC(=O)C(C)Oc3ccccc3)n2)cc1` (stereo unspecified) the figure was -2.92%.
On to `COc1ccc(C2=Nc3cc(C)ccc3OC2)cc1`, for which the Potency was 0.891 µM (active).
`Cc1cc(C#N)c(SCC(N)=O)nc1-c1ccc(F)cc1`: the “activation” value is 0.168%.
